Screens deposited in PubChem BioAssay by National Center for Advancing Translational Sciences (NCATS).
The entries come from a sample that favours hits as a whole.
KDM5B inh: Primary screen for KDM5B Histone Demethylases FDH-coupled qHTS; Lysine-specific demethylase 5B (Homo sapiens), Q9UGL1; KDM5B demethylase, FDH-coupled NADH fluorescence (FDH is formaldehyde dehydrogenase); actives 2.6% (n = 220,000); Potency, µM (titrated, usually from 57.7 µM), actives largely listed as inhibitors; AID 1347165, 2019; active = well fitted inhibition curve with a large enough effect; note: nearly all actives have a fitted effect of over 70% in size
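Compound dilutions met 200 nM (final) KDM5BΔAP for 10 min at room temperature before substrate addition. The substrate mix held 12.5 µM H3K4me3 with cofactors 25 µM α-ketoglutarate and 50 µM Fe²⁺. NADH signal gain over 30 min defined activity.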
A number is an active result; n = inactive.

SMILES | KDM5B inh
CC(=O)N1CCC(N2CC(Oc3cccc(C(=O)N4CCOCC4)c3)C2)CC1 | n
Cc1c(Cl)cccc1Nc1ncncc1-c1nc(-c2ccccc2)no1 | n
COc1cccc(-c2noc(CC3CCN(C(=O)c4ccc(OC)cc4C)CC3)n2)c1 | n
COc1ccccc1-c1nnc(C2CCN(C(=O)c3ccccc3C)CC2)o1 | n
COc1ccc(C(O)c2cc3c(cc2NC(=O)c2ccc(Cl)cc2)OCCO3)cc1 (stereo not drawn) | n
CN1Cc2cccn2CC1CNC(=O)c1ccsc1 (stereo not drawn) | 20µM
CCNc1ccc(S(=O)(=O)N(CC)CC)cc1N | n
CC(C)c1nc2nccc(-c3ccc(F)cc3)n2n1 | 28.2µM
CC(C)(C(=O)NCc1ccc(CN2CCCC2)cc1)c1ccccc1 | n
Cc1ccc(CNC(=O)c2noc(-c3ccc(C)cc3)n2)cc1 | n
Cc1cccc(C)c1-n1nnnc1SCC(=O)NCC1(N2CCOCC2)CCCCC1 | n
COCCN(C)C[C@@H]1CN(C(=O)c2cnc(SC)nc2)C[C@@H]1CO | n
c1cncc(CN2CC[C@H](c3nnc(Cc4c[nH]c5ccccc45)o3)C2)c1 | n
CCc1nc(CN(C)C(C)c2ccc(S(N)(=O)=O)cc2)cs1 (stereo not drawn) | n
CSc1ccc(-c2cccc(C(=O)O)c2)cc1 | 56µM
COc1cccc(-c2cc(-c3cccc(OC)c3)[nH]n2)c1 | n
COC[C@@H]1CN(C(=O)c2cccc3[nH]ccc23)C[C@H]1c1nc(C)no1 | 20µM
Cc1cc(C)n2nc(CC(=O)Nc3nc(-c4ccc(F)cc4)c(C)s3)nc2n1 | n
Cc1ccc(-n2ccc3nc(N4CCCC4)ncc3c2=O)cc1C | n
O=C(N/N=C/c1ccc(Oc2ccccc2)cc1)c1ccc(CSCc2ccccc2)cc1 | n
Cc1ncc(CO)c(CN2CCC3(Cc4ccccc4CNC3=O)C2)c1O (stereo not drawn) | 79.4µM
Cc1cccc(-c2cc(C(=O)N3CCN(c4ncccn4)CC3)c3ccccc3n2)c1 | n
O=C(O)CCn1ncc2cc(OCC3CCN(C(=O)CCC(F)(F)F)CC3)ccc21 | n
O=C(Nc1ccc(N2CCOCC2)cc1)C1(CCO)CCN(c2ncccn2)C1 (stereo not drawn) | 22µM
COc1cc2c(cc1OC)C(C[C@H]1CN(C(=O)c3cccs3)CC[C@H]1CC(=O)O)=NCC2 | n
SMILES | KDM5B inh
COc1cccc(N2C(=O)NC(=NC3CCCC3)C23CCN(Cc2cccnc2)C3)c1 (stereo not drawn) | n
CCc1noc(-c2cccn3c(CNC(=O)COc4ccccc4)nnc23)n1 | 32µM
CN(C(=O)Cn1ccn2nc(-c3ccccc3)c(CO)c2c1=O)c1ccccc1 | n
O=C1NCc2ccccc2CC12CCCN2Cc1ccc(Br)cc1 (stereo not drawn) | n
COc1ccc(N2CC(c3noc(-c4ccc(N(C)C)cc4)n3)CC2=O)cc1 (stereo not drawn) | 35.5µM
CN(C)CC(O)c1cc2n(n1)CCCN(C(=O)c1cccn1C1CC1)C2 (stereo not drawn) | n
O=c1n(-c2ccc([N+](=O)[O-])cc2)nc2n1CCN(Cc1ccc(F)cc1)C2 | n
O=C(NCc1ccc(F)cc1)c1cnc(Cl)c(Cl)c1 | n
O=C1CC(c2noc(-c3ccco3)n2)CN1C1CCCCC1 (stereo not drawn) | n
CCN(Cc1cc2cccc(C)c2[nH]c1=O)C(=O)c1ccc(C(C)(C)C)cc1 | n
COc1cc2c(cc1OC)C(C[C@H]1CN(C(=O)c3ccccc3)CC[C@H]1CC(=O)O)=NCC2 | n
O=C(c1nc(-c2ccc(Cl)cc2)c2ccccn12)N1CCCC1 | n
Cc1cc(C(=O)NC2CC2)c2c(C3CCCNC3)noc2n1 (stereo not drawn) | n
Cc1ccc(-c2nc(C(=O)NCc3ccccc3Cl)no2)cc1 | n
Cc1ccc(C)c(Sc2ccc(NC(=O)C3CCC(C(C)(C)C)CC3)cc2)c1 (stereo not drawn) | n
NCCC12CC3CC(CC(C3)C1)C2 | n
O=C(CC1CC1)N1CCC(Oc2cnc3c(ccn3-c3cncnc3)c2)CC1 | n
COc1ccc(-c2ccc3c(c2)C(=O)N2CC[C@H](NC(=O)C4CCNCC4)C[C@H]2C(=O)N3)c(OC)c1 | n
COc1cccc(-c2nc(-c3nnn4c3COC(c3ccccc3Cl)C4)no2)c1OC (stereo not drawn) | 14µM
CC(C)(C)CC(=O)C(C#N)C(=O)NCc1ccccc1 (stereo not drawn) | n
COc1ccc(S(=O)(=O)Nc2ccc(Nc3cc(N4CCCCC4)nc(C)n3)cc2)cc1 | n
O=C(Cn1cnc(S(=O)(=O)N2CCOCC2)c1)N1CCN(c2ccc(F)cc2)CC1 | n
CC1CCC(NC(=O)COC(=O)c2cc3ccccc3[nH]2)CC1 (stereo not drawn) | n
Cc1ccc(-c2nc3cc(NC(=O)CC(C)C)ccc3o2)cc1Cl | n
O=C(c1nc(-c2ccc(F)cc2)c2ccccn12)N1CCN(c2ncccn2)CC1 | 28µM
SMILES | KDM5B inh
CCCCCCCc1ccc(C(=O)Nc2ccccc2C)cc1 | n
O=C(NCC1(N2CCOCC2)CCSC1)Nc1ccccc1F (stereo not drawn) | n
CCc1ccc(-c2nc3cc(NC(=O)c4ccc([N+](=O)[O-])o4)ccc3o2)cc1 | n
Cc1nc(CN2CCN(C(=O)NCc3ccco3)CC2)cs1 | n
CN(C)c1ccc(C(=O)N2CCN3C(=O)c4cc(-c5ccc6c(c5)OCO6)ccc4NC(=O)[C@H]3C2)cc1 | 35.5µM
CCC(C)(C(=O)NC1CCCCC1)N(Cc1cccs1)C(C)=O (stereo not drawn) | n
CCn1cnc2c1c(=O)n(CC(=O)OC1CCCCC1)c(=O)n2Cc1ccccc1 | n
N#CC1CCN(C(=O)c2ccc3nnc(-c4cccc(OC(F)(F)F)c4)n3c2)CC1 | n
CCCCC1c2cc(c(O)cc2O)C(CCCC)c2cc(c(O)cc2O)C(CCCC)c2cc(c(O)cc2O)C(CCCC)c2cc1c(O)cc2O (stereo not drawn) | n
C[N+]1(Cc2cccc(F)c2)CCN(/C=C/C(=O)C(F)(F)F)CC1 | n
CN1Cc2cccn2CC1CNC(=O)Cc1cccc(F)c1 (stereo not drawn) | 28µM
COc1ccc(C)cc1NC(=O)C(Sc1nnnn1C1CCCC1)c1ccccc1 (stereo not drawn) | n
CCc1c(/C(=N/O)c2ccc(C)cc2)oc2ccc3c(C)cc(=O)oc3c12 | n
Cc1ccc(NC(=O)c2cc(-c3ccncc3)nc3ccccc23)c(C)c1 | n
CNC(=O)c1cc2cc(-c3c(C)noc3C)nc(-c3cccnc3OC)c2o1 | 35µM
O=C(Nc1cccc(F)c1)c1ccc2ccccc2n1 | n
COc1ccc2cc(COC(=O)C3CCN(S(=O)(=O)c4ccccc4F)CC3)ccc2c1 | n
Cc1ccc(C)c(NC(=O)CN2C(=O)C(c3ccccc3)=NC23CCCC3)c1 | n
CC1CCN(C(=O)CCC[C@H]2NC[C@@H]3C[C@H]2CN(Cc2ccccc2)C3)CC1 | 7.9µM
CN(C)C[C@@H]1CN(S(C)(=O)=O)C[C@H]1NC(=O)COc1ccc(Cl)cc1 | n
Cc1noc(-c2cccc(F)c2)c1C(=O)NCc1ccc2c(c1)OCO2 | n
N#Cc1cccc(N2CCC3(CCC(=O)N(CC4CCCO4)C3)CC2)n1 (stereo not drawn) | 25µM
CCCOc1nccnc1NC1CCN(C(=O)c2ccccn2)CC1 | 28.2µM
COc1ccc(Nc2ccc3nnc(-c4ccccn4)n3n2)cc1 | n
COC(=O)CNC(=O)c1cc(-c2ccc(Cl)cc2Cl)c2cccn2n1 | n
CNC(=O)c1ccc(-c2nc(CN3CCN(C(=O)Nc4ccc(C)cc4Cl)CC3)c(C)o2)cc1 | n
COc1cc(OC)cc(-c2onc(C)c2C(=O)NCc2cccc(Cl)c2)c1 | n
CCOc1ccccc1-c1noc(CN2CCCc3c(C(=O)NC(C)C)cccc32)n1 | n
